Most compounds without a hit are left out; they make up all but 1.9% or so of the library.
PREPL inhibitor: inhibitors of human prolyl oligopeptidase-like enzyme PREPL; hit rate 0.68% among 320,000; recombinant PREPL, fluorescence polarization activity-based probe; inhibition, % at 5.96 µM; Q4J6C6; in the data active = inhibition above about 43%
Target sequence (Q4J6C6 whole entry, looked up): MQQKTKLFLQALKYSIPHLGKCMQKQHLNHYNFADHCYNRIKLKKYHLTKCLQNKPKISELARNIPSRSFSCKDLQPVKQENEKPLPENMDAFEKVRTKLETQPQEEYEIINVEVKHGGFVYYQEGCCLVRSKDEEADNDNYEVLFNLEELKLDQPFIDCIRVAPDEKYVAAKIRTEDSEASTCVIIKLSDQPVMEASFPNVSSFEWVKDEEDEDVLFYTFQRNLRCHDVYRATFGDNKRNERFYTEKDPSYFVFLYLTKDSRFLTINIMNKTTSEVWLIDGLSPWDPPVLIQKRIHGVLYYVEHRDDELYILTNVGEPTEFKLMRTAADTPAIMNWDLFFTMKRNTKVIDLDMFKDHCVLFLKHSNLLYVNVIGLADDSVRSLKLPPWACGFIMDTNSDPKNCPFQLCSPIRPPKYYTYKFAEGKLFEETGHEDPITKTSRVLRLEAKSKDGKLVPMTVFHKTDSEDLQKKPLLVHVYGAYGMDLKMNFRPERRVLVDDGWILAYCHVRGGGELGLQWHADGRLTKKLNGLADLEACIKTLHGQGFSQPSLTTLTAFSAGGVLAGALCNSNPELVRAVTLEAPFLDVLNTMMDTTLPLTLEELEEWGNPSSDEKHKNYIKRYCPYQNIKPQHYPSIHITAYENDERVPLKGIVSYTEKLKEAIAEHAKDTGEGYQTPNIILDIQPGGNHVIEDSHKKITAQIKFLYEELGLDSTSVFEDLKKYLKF
LYPLA1 inh: blocks human lysophospholipase 1, a PME1 counter-screen; O75608; recombinant LYPLA1, FP-Rh probe fluorescence polarization; inhibition, % at 5.9 µM; hit rate 0.16% among 320,000;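 active = inhibition above the mean of all tested compounds plus 3 SD, set per campaign, cut at about 14% in these data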;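 note: inhibitors block serine hydrolase probe labeling of LYPLA1 so polarization falls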
GSTO1 counter: blocks human GSTO1 in RBBP9 counter-screen. P78417. recombinant GSTO1, activity-based probe fluorescence polarization. inhibition, % at 5.96 µM. hit rate 1.1% among 300,000. AID 1974;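 active = inhibition above the campaign mean inhibition plus 3 SD, cut at about 35% in these data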
Fam108B counter: blocks mouse Fam108B hydrolase in RBBP9 counter-screen. hit rate 0.33% among 300,000. AID 1947. inhibition, % at 9.51 µM. recombinant Fam108B, FP-Rh probe fluorescence polarization;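 active = inhibition above the screen mean inhibition plus 3 SD, computed separately per campaign, cut at about 18% in these data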;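 note: inhibitors lower polarization as less probe binds the enzyme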
LYPLA2 inh: blocks human lysophospholipase 2, a PME1 counter-screen | O95372 | recombinant LYPLA2, FP-Rh probe fluorescence polarization | inhibition, % at 5.9 µM | hit rate 0.38% among 320,000 | AID 2177;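 active = inhibition above the screen-wide mean plus 3 SD, limit set per campaign, cut at about 26% in these data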
PME-1 inh: blocks human protein phosphatase methylesterase 1 | recombinant PME-1, FP-Rh probe fluorescence polarization | inhibition, % at 5.9 µM | hit rate 0.53% among 320,000 | AID 2130;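 active = inhibition above the campaign mean of all compounds plus 3 SD, cut at about 26% in these data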;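 note: competitive labeling of PME-1 active site by serine hydrolase directed probe; inhibitors block probe labeling so polarization falls and inhibition rises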
GSTO1 inh conf: confirmation of human GSTO1 inhibitors; shares compounds with GSTO1 counter; recombinant GSTO1, probe fluorescence polarization; inhibition, % at 5.96 µM; hit rate 54% among 2,400;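 active = inhibition above the primary screen's cutoff, its mean inhibition plus 3 SD, cut at about 35% in these data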;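 note: loss of polarization as inhibitors block binding of rhodamine sulfonate ester activity probe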
GSTO1 ABPP inh: inhibitors of recombinant human GSTO1; shares compounds with GSTO1 counter; gel ABPP SE-Rh probe fluorescence; inhibition, % at 1 µM; hit rate 30% among 130; AID 463110;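 active = inhibition of the enzyme GSTO1 above about 75%, limit read from the data; inactive = inhibition below that limit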
Hits are given with their value; - = inactive; . = no result given; ! = not active in a repeat.

SMILES	PREPL inhibitor	LYPLA1 inh	GSTO1 counter	Fam108B counter	LYPLA2 inh	PME-1 inh	GSTO1 inh conf	others
CC(C)c1ccc(NS(=O)(=O)c2ccc3c(c2)oc(=O)n3C)cc1	-	-	65	-	-	-	65
Cn1c(=O)oc2cc(S(=O)(=O)NCCC(=O)NC3CCCC3)ccc21	-	-	-	-	-	-	.
Cc1nc2scc(-c3ccccc3)c2c(=O)n1N	-	-	-	-	-	-	.
CSCc1ccc(C(=O)N2CCC(CCC(=O)N(C)Cc3ccccc3)CC2)o1	-	-	-	-	-	-	.
COC(=O)C1Cc2ccccc2CN1C(=O)CCl (stereo not given)	-	-	90	-	-	-	99
COc1cccc(-c2nc(CCl)cs2)c1	-	-	83	-	-	-	95	GSTO1 ABPP inh=-
CC(NC(=O)COC(=O)c1cc(NS(=O)(=O)c2ccc(Cl)c([N+](=O)[O-])c2)ccc1O)C1CC2CCC1C2 (stereo not given)	-	-	46.1	-	-	-	40.4
COCCC(=O)Nc1ccc2c(c1)CN(C(=O)c1ccc(CSC)o1)CC2	-	-	-	-	-	-	.
C[n+]1cccc2c(Br)ccc([O-])c21	-	-	41.1	-	-	-	-
O=C(CCc1ccc(O)c(O)c1)N/N=C/c1ccc2c(c1)OCO2	-	-	43.8	-	-	-	-
Cc1[nH]n(-c2ccccc2)c(=O)c1C(C[N+](=O)[O-])c1ccccc1Cl (stereo not given)	-	-	43	-	-	-	-
CCOC(=O)c1c(CC(C)C)csc1NC(=O)C(C)C	-	-	-	-	-	-	.
CC1(C(=O)Nc2cccc(C(F)(F)F)c2)CO1 (stereo not given)	-	-	68.5	-	-	-	84.9	GSTO1 ABPP inh=-
O=C1C(NS(=O)(=O)c2ccc(Cl)cc2)=C(N2CCCCC2)C(=O)c2ccccc21	-	-	48	-	-	-	-
CN1CCN(C2=C(NS(=O)(=O)c3ccccc3)C(=O)c3ccccc3C2=O)CC1	-	-	46	-	-	-	-
CN(O)/C=c1/ccc2c(n1)C(=O)C=CC=2	-	-	64	-	-	-	-
CC1CN(C(=O)CSc2nnc(C3CCCCC3)n2N)CC(C)O1 (stereo not given)	-	.	.	.	.	.	.
COc1ccc(C(=O)NC2CCN(S(=O)(=O)c3ccc(C)cc3)CC2)cc1	-	-	-	-	-	-	.
COc1cccc(CCNC(=O)CCCC(=O)c2ccccc2)c1	-	-	-	-	-	-	.
O=C1C=C(Nc2cccc3cccnc23)c2ccccc2C1=O	-	-	77	-	-	-	58
Cc1noc(C)c1NC(=O)N(C)C[C@H]1Oc2ccc(NC(=O)C3CCCCC3)cc2C(=O)N([C@H](C)CO)C[C@@H]1C	-	.	.	.	.	.	.
CCSc1nnc(NC(=O)C2CCN(C(=O)c3ccc(F)cc3)CC2)s1	-	.	.	.	.	.	.
COc1ccc(CNC(=O)c2noc(C(C)C)c2[N+](=O)[O-])cc1	-	-	-	-	-	-	.
Cc1[nH]n(-c2ccccc2)c(=O)c1C(c1ccc(O)c([N+](=O)[O-])c1)c1c(C)[nH]n(-c2ccccc2)c1=O	-	-	59	-	-	-	47
Oc1ccc(NCc2cccc(OCc3ccccc3)c2)cc1	-	-	82	-	-	-	-
SMILES	PREPL inhibitor	LYPLA1 inh	GSTO1 counter	Fam108B counter	LYPLA2 inh	PME-1 inh	GSTO1 inh conf	others
CC(=O)c1c(C)[nH]c(C(=O)COC(=O)Cc2ccccc2F)c1C	-	.	.	.	.	.	.
Oc1ccc(/C=N/N2CCCCC2)cc1O	-	-	40	-	-	-	-
CCCCNC(=O)COC(=O)C1CCN(S(=O)(=O)c2ccc3c(c2)OCCO3)CC1	-	-	.	.	-	-	.
NC(N)=Nc1nc(-c2ccccc2)c2cc(F)ccc2n1	-	-	-	-	-	-	.
O=C(c1ccco1)N1CCN(c2ncnc3c(-c4ccc(Cl)cc4)nsc23)CC1	-	-	-	-	-	-	.
Cc1cc(C)c(S(=O)(=O)Nc2ccc(N(C)C)cc2)c(C)c1-n1cnnn1	-	-	-	-	-	-	.
[O-][n+]1onc2c1CCC(=N/O)/C2=N\Nc1ccccc1	-	-	39.5	-	-	-	-
O=C(Nc1ccc(N2CCN(C(=O)c3ccccc3)CC2)cc1)c1cccnc1	-	-	-	-	-	-	.
COc1ccc(C(=O)Nc2nc(-c3cccs3)cs2)cc1	-	-	-	-	-	-	.
CC1=CC(=O)c2ccccc2C1=O	-	-	39.0!	-	-	-	50.0
COc1ccc(-n2c(SCC(=O)NCc3cccs3)nc3[nH]ncc3c2=O)cc1	-	-	-	-	-	-	.
CCCCC1=CC2=CC(=O)C(C)(OC(=O)CC)C(=O)C2=CN1c1ccc(OC)cc1 (stereo not given)	-	-	-	-	-	-	.
CCCC(NC(=O)C(C)N1CCN(S(=O)(=O)c2ccccc2)CC1)c1ccccc1 (stereo not given)	-	-	.	.	-	-	.
COc1cc(OC)cc(-c2nc(-c3ccccc3OC)no2)c1	-	-	53	-	-	-	-
COc1cc(OC)cc(C(=O)NC2CCCN(Cc3ccc(Cl)cc3)C2)c1 (stereo not given)	-	-	-	-	-	-	.
CN(C)c1cccc(NC(=O)c2cccc3ccccc23)c1	-	-	37.9	-	-	-	-
COc1cc(-c2nnc(SCc3cc(=O)oc4cc(O)c(O)cc34)o2)cc(OC)c1OC	-	-	59.4	-	-	-	39.3
C[C@@H]1COC(=O)[C@H](CC(=O)OC(C)(C)C)C/C=C\C[C@@H](CC(=O)N(CCO)Cc2ccccc2)C(=O)N1	-	.	.	.	.	.	.
O=C(CNC(=S)NC(=O)c1ccc(Br)o1)c1ccccc1	-	-	46	-	-	-	-
O=C(O)c1cc(N/N=C/c2ccc3c(c2)OCO3)ccc1Cl	-	-	-	-	-	-	.
C=CCNC(=O)COc1ccc(Br)cc1Cl	-	-	66.0	-	-	-	-
O=S(=O)(NC1CCSc2ccccc21)c1ccccc1 (stereo not given)	-	-	-	-	-	-	.
CCN(C(=O)Cn1cc(C(=O)C(=O)N2CCOCC2)c2ccccc21)c1ccccc1	-	-	67.1	-	-	-	-
O=C(CN1C(=O)NC(Cc2ccccc2)C1=O)Nc1ccc(F)c(F)c1F (stereo not given)	-	-	.	.	-	-	.
CCOC(=O)c1c(CN(C)C)n(C)c2c(O)c(N=NC(N)=O)c3ccc(Br)cc3c12	-	-	49.3	-	-	-	-
COc1ccc(NC(=O)Nc2ccccc2OC)cc1	-	-	-	-	-	-	.
Cc1csc(Cn2c(CN(C)C)nc3ccccc3c2=O)n1	-	-	43	-	-	-	-
CCCCCCN(C(=O)CCl)c1ccccc1	-	-	83	-	-	-	97	GSTO1 ABPP inh=83
CC(C)(C)c1ccc(S(=O)(=O)/N=C2\C=C(NS(=O)(=O)c3ccccc3)C(=O)c3ccccc32)cc1	-	-	71	-	-	-	67
CC1=C(C)/C(=N/OC(=O)c2cccc([N+](=O)[O-])c2)C=CC1=O	-	-	47.2	-	-	-	-

Screens deposited in PubChem BioAssay by The Scripps Research Institute Molecular Screening Center.
